# APP transl inh = APP translation inhibition; 190,000 tested, 0.82% active; SH-SY5Y APP 5'UTR-luciferase reporter, luminescence; inhibition, % at 2 µM;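 active means inhibition above a set limit, derived from the sample mean plus 3 SD, cut at about 45% in these data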
# KLF5 inh = suppresses KLF5 promoter-driven expression; DLD-1 KLF5 promoter-luciferase reporter, luminescence; inhibition, % at 5 µM; 290,000 tested, 0.23% active; AID 1700;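 active means inhibition above a per-plate limit of that plate's mean compound inhibition plus 3 SD, cut at about 60% in these data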;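 further: 0% = DMSO wells and 100% = LY294002 at 200 µM; higher means less KLF5 promoter-driven luciferase light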
# aSyn 5UTR inh = MLPCN primary screen, SNCA 5' untranslated region. alpha-synuclein 5'UTR reporter, inhibitor activity. inhibition, % (tested at 7.5 µM). 300,000 tested, 0.82% active. AID 1813; in the data active means inhibition above about 60%;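 further: H4 neuroglioblastoma cells stably carrying SNCA 5'UTR luciferase fusion; 0% = DMSO wells and 100% = positive control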
# IEC-6 cytotox = kills IEC-6 intestinal cells in KLF5 counter-screen; 290,000 tested, 0.78% active; IEC-6 cytotoxicity, luminescence viability; AID 1825; inhibition, % at 5 µM;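 further: 0% = plate median of test compound wells and 100% = cytotoxic reference compound wells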
# BaF3 parental = parental Ba/F3 viability inhibition as JAK2V617F counter-screen | CellTiter-Glo ATP luminescence | inhibition, % at 5.6 µM | 220,000 tested, 1.1% active;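 active means inhibition above a per-campaign cutoff, the mean inhibition of all tested compounds plus 3 SD, cut at about 27% in these data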;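 further: 0% = DMSO wells and 100% = JAK Inhibitor I control wells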
# Ba/F3 V617F tox = lowers viability of Ba/F3 cells expressing EpoR and JAK2V617F. ATP luminescence. 220,000 tested, 1.1% active. inhibition, % at 5.6 µM;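 active means inhibition above the campaign mean plus 3 SD over all tested compounds, cut at about 24% in these data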;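 further: cytokine-independent growth of Ba/F3 cells driven by EpoR plus mutant JAK2; 0% = DMSO-treated cells and 100% = JAK inhibitor I control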
# IEC-6 cytotox cf = IEC-6 cytotoxicity, confirmation assay; inhibition, % at 5 µM; shares compounds with IEC-6 cytotox; 1,900 tested, 63% active; IEC-6 rat intestinal epithelial viability, luminescence;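 further: 0% = vehicle and 100% = reference cytotoxic drug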
# * = called active by the depositor; / = not tested or not shown. A selection: hits, their analogues and other compounds. The true share with any hit is near 2.2%. Unless noted, no stated cut-off is given here; in the data, active means inhibition above about 22%; inactive means the rest.
SMILES,APP transl inh,KLF5 inh,aSyn 5UTR inh,IEC-6 cytotox,BaF3 parental,Ba/F3 V617F tox,IEC-6 cytotox cf
COc1cc2ncnc(NCc3cccc(F)c3F)c2cc1OC,/,-9,7,35*,/,/,28*
CCn1cc(CN2CCN(Cc3ccccc3)C(CCO)C2)c2ccccc21 (configuration not stated),/,-36,9,0,/,/,/
O=C1CN(C(=O)c2cccc(Br)c2)c2ccccc2N1,/,4,-85,38*,/,/,10
CC(=O)c1c(-c2ccccc2)c2cc(Cl)ccc2n(C)c1=O,/,-2,28,22*,/,/,7
CCn1nc(C)cc1-c1nnc(Sc2ncc([N+](=O)[O-])s2)n1C,/,12,-14,102*,/,/,26*
COc1ccc(NC(=O)c2c(N)no[n+]2[O-])cc1,18,15,12,33*,0,-4,28*
COc1cccc(-c2cc3nc(-c4ccccc4)cc(=O)n3[nH]2)c1,/,22,-167,78*,/,/,53*
COc1ccc(/C=N/NC(=O)c2ccn[nH]2)cc1COc1ccc([N+](=O)[O-])c(C)c1,/,-43,19,6,2,-3,/

# Bioassay records: PubChem, several laboratories
